According to PubChem BioAssay AID504766 (The Scripps Research Institute Molecular Screening Center, 2011):
The campaign covered roughly 340,000 compounds. About 3,400 (1%) were called active.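 Rule for the calls: active = inhibition above the mean over all tested compounds plus 3 SD (cut at about 4.2% in these data); inactive = the rest.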 The entries come from a sample that favours actives as a whole.

Each compound was assayed against Nuclear receptor subfamily 0 group B member 1 (Homo sapiens) (UniProt P51843) (assay: DAX1 (NR0B1) inhibitors, primary screen, cell-based, HEK293, Gal4-DAX1, luciferase luminescence (AID 504766;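 note: 0% = DAX1-transfected cells with DMSO and 100% = empty-vector control cells with DMSO; inhibition shows as a rise in luminescence from relieved DAX1 repression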)). Conditions: HEK293 Gal4-DAX1 luciferase reporter, at 6.75 µM, active compounds read high.
Chain of Nuclear receptor subfamily 0 group B member 1 (Homo sapiens) (P51843 207-470 limits assumed): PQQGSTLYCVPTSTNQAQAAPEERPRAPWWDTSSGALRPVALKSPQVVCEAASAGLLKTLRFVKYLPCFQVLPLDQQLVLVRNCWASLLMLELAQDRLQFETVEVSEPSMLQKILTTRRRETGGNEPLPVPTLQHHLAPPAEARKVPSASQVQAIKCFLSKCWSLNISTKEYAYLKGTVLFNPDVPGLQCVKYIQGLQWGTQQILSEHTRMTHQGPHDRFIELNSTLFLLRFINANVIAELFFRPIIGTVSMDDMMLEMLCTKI
With `O=C(N/N=C/c1ccc([N+](=O)[O-])cc1)c1c[nH]c2ccccc12` the inhibition was 5.39% (active). With `Cc1cc(C)c(C#N)c(SCc2ccc3c(c2)OCO3)n1` the inhibition was -0.08% (inactive). `CC(C)(C)NC(=O)c1cc(NC(=O)c2ccco2)cc(NC(=O)c2ccco2)c1` was tested, and the inhibition was -1.82% (inactive). For `CC1CC(=NNC(=O)C2COc3ccccc3O2)CC(C)(C)C1` (stereo unspecified), the inhibition was 0.05% (inactive). With `COc1ccc(CN2C(=O)C(CC(=O)NCCCCc3ccccc3)CC(C(=O)N3CCOCC3)=C2C)cc1` (stereo unspecified) the inhibition was -0.84% (inactive). With `O=C(CN1CCN(C(=O)c2ccco2)CC1)Nc1ccc(Cl)c(C(F)(F)F)c1` the inhibition was -0.99% (inactive). `COc1cc2sc(C)nc2cc1C` was tested, and the inhibition was -1.73% (inactive). For `CCN(CC)S(=O)(=O)N1CCC(C(=O)NC(C)CCc2ccccc2)CC1` (stereo unspecified), the inhibition was 0.09% (inactive). For `CN(C)C(CNC(=O)c1cc(Br)c(Br)s1)c1ccco1` (stereo unspecified), the inhibition was -0.16% (inactive). In the case of `Cn1c(=O)c([N+](=O)[O-])c(Oc2ccccc2)c2ccccc21`, the inhibition is reported as 1.91% (inactive). For `CCOC(=O)N1CCN(C(=O)c2cc3c(-c4ccc(Cl)cc4)nn(C)c3s2)CC1`, the inhibition was 4.96% (active). `CCCn1c(N)c(C(=O)CSc2nnc(Cc3cccs3)n2C2CC2)c(=O)[nH]c1=O` was tested, and the inhibition was 0.35% (inactive). In the case of `COc1cc(SC)ccc1C(=O)NCCOc1ccccc1Cl`, the inhibition is reported as 4.52% (active). With `Cc1cccnc1CC(C)NC(=O)c1cc(COc2cncc(Cl)c2)on1` (stereo unspecified) the inhibition was 0.03% (inactive). With `Cn1nc(-c2ccccc2)c2cc([N+](=O)[O-])ccc21` the inhibition was 0.55% (inactive). For `O=C(NN=Cc1ccc([N+](=O)[O-])cc1)C1CC1`, the inhibition was 0.79% (inactive). In the case of `Clc1ccccc1-c1cc(COc2ccc3ccccc3c2)no1`, the inhibition is reported as 4.61% (active). `CCOC(=O)/C(C#N)=C\c1c(C)cc(C)c(COC(C)=O)c1C` was tested, and the inhibition was 5.6% (active). With `CCOC(=O)c1ccc(NC(=S)Nc2cc(C)cc(C)n2)cc1` the inhibition was 1.42% (inactive). In the case of `CCN(CC)N=Nc1cccc(NC(C)=O)c1`, the inhibition is reported as 8.01% (active). With `COCOCCn1cc(CN2CCS(=O)(=O)N(Cc3ccc(-c4cccc(N(C)C)c4)cc3)C(CC(C)C)C2=O)nn1` (stereo unspecified) the inhibition was 2.25% (inactive). `CCN(CC)C(=O)C(C)N1c2cccc3cccc(c23)S1(=O)=O` (stereo unspecified) was tested, and the inhibition was 0.49% (inactive). With `CNC(=O)C[C@H]1C(=O)N(c2ccc(OC)cc2)C[C@@H]1Cc1ccccc1` the inhibition was 0.14% (inactive). `Cc1ccc(S(=O)(=O)Nc2nc3ccccc3s2)cc1[N+](=O)[O-]` was tested, and the inhibition was 5.09% (active). With `COc1cc2[nH]c(=S)n(Cc3ccc(F)cc3)c(=O)c2cc1OC` the inhibition was -0.72% (inactive). With `O=C(NC1CCCCCCC1)c1cccs1` the inhibition was 0.85% (inactive).
